Source: PubChem BioAssay (NCI)
The panel holds about 79,000 compounds, 15% with a hit somewhere; the sample as a whole holds those more often. Calls of active or inactive are those of the source. Rule as the data show it: active = growth inhibition above about 70%; inactive = the rest.

Columns and labels:
[1] = NCI Yeast Anticancer Drug Screen. Data for the rad52 strain (AID 147);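 also: 0% = growth of vehicle-treated control cultures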; conditions: S. cerevisiae rad52 mutant growth inhibition, stronger effect = higher value
In short: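 Genetically altered yeast (DNA damage repair defect) treated with compound; inhibition calculated relative to vehicle.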

[2] = NCI Yeast Anticancer Drug Screen. Data for the wt1 strain (AID 149);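 also: 0% = growth of vehicle-treated wt1 cultures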; conditions: S. cerevisiae wt1 strain (SPY 50644) growth inhibition, stronger effect = higher value
In short: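 Readout: yeast growth inhibition, normalised to vehicle controls, in the wt1 strain exposed to test compounds.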

[3] = NCI Yeast Anticancer Drug Screen. Data for the rad50EPP+ strain (AID 151);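 also: 0% = growth of vehicle-treated control cultures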; conditions: S. cerevisiae rad50 mutant strain, stronger effect = higher value
In short: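 Strain rad50EPP+; compound exposure; % growth inhibition vs vehicle.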

[4] = NCI Yeast Anticancer Drug Screen. Data for the mgt1 strain (AID 153); conditions: S. cerevisiae mgt1 mutant growth inhibition, stronger effect = higher value
In short: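 Read-out: yeast growth inhibition vs vehicle control. Strain mgt1, drawn from a panel altered in DNA damage repair or cell cycle control.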

[5] = NCI Yeast Anticancer Drug Screen. Data for the rad50 strain (AID 155);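 also: 0% = growth of vehicle-only cultures of the same strain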; conditions: S. cerevisiae rad50 strain growth inhibition, stronger effect = higher value
In short: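 Compounds were tested on a yeast strain with an engineered DNA damage repair alteration; the reported value is growth inhibition normalised to vehicle treatment.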

[6] = NCI Yeast Anticancer Drug Screen. Data for the mec2-1 strain (AID 157); conditions: S. cerevisiae mec2-1 strain, stronger effect = higher value
In short: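 Cells of the genetically defined mec2-1 yeast strain are incubated with test compound. Inhibition of growth is calculated against vehicle-treated controls.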

[7] = NCI Yeast Anticancer Drug Screen. Data for the rad14 strain (AID 159);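 also: 0% = growth of vehicle-treated control cultures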; conditions: S. cerevisiae rad14 strain growth inhibition, stronger effect = higher value
In short: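 Compound-treated yeast with a defined DNA-repair lesion; growth inhibition normalised to vehicle-treated cultures.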

[8] = NCI Yeast Anticancer Drug Screen. Data for the sgs1 mgt1 strain (AID 161);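 also: 0% = growth of cultures given vehicle only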; conditions: S. cerevisiae sgs1 mgt1 strain, stronger effect = higher value
In short: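 Read-out: growth inhibition vs vehicle controls. Cells: mutant yeast strain deficient in DNA damage repair.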

[9] = NCI Yeast Anticancer Drug Screen. Data for the CLN2oe strain (AID 163);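 also: 0% = growth of vehicle-only control cultures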; conditions: S. cerevisiae CLN2oe strain, stronger effect = higher value
In short: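 Strain altered in cell-cycle control, incubated with compound; growth compared to solvent-treated controls.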

[10] = NCI Yeast Anticancer Drug Screen. Data for the cln2 rad14 strain (AID 165);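 also: 0% = growth equal to vehicle treated cultures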; conditions: S. cerevisiae cln2 rad14 strain, stronger effect = higher value
In short: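 The screen exposed genetically defined yeast (cln2 rad14) to test compounds and scored growth inhibition relative to vehicle-treated controls.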

[11] = NCI Yeast Anticancer Drug Screen. Data for the bub3 strain (AID 167); conditions: S. cerevisiae bub3 mutant strain, stronger effect = higher value
In short: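 Growth of a checkpoint-deficient yeast mutant is measured after compound exposure. Values represent inhibition relative to vehicle.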

[12] = NCI Yeast Anticancer Drug Screen. Data for the wt2 strain (AID 169);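 also: 0% = growth of vehicle-treated yeast cultures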; conditions: S. cerevisiae wt2 strain growth inhibition, stronger effect = higher value
In short: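 Steps: yeast strain treated with compound; growth recorded; inhibition calculated relative to cultures given vehicle alone.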

[13] = NCI Yeast Anticancer Drug Screen. Data for the mlh1 strain (AID 171);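 also: 0% = growth of vehicle-treated control cultures of the same strain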; conditions: S. cerevisiae mlh1 strain growth inhibition, stronger effect = higher value
In short: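 Yeast screen: mutant strain plus compound, growth scored against vehicle control wells.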

[14] = NCI Yeast Anticancer Drug Screen. Data for the sgs1 strain (AID 173);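 also: 0% = growth of vehicle-only control cultures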; conditions: S. cerevisiae sgs1 mutant, stronger effect = higher value
In short: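 Inhibition of yeast growth served as the measure. The mutant strain was treated with each compound, and growth was normalised to cultures receiving vehicle alone.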

[15] = NCI Yeast Anticancer Drug Screen. Data for the mlh1 rad18 strain (AID 175); conditions: S. cerevisiae mlh1 rad18 strain growth inhibition, stronger effect = higher value
In short: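 Compound-treated yeast growth, normalised to vehicle controls. Strain bears defined DNA repair mutations.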

[16] = NCI Yeast Anticancer Drug Screen. Data for the rad18 strain (AID 177); conditions: S. cerevisiae rad18 mutant growth inhibition, stronger effect = higher value
In short: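 Inhibition values reflect reduced yeast growth compared with vehicle-treated controls, using a strain engineered with a DNA damage repair defect.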

[17] = at 5.0 µM (retest, dose inferred, filed as 0.5)
[18] = at 50.0 µM (retest, dose inferred, filed as 5.0)

Measured: growth inhibition

CCN(CC)CCNc1ccc(C)c2sc3ccc(O)cc3c(=O)c12
active: [1]; at 3.7 µM 89% | [1]; at 11.0 µM 94% | [1]; at 33.0 µM 98% | [1]; at 100.0 µM 99% | [2]; at 33.0 µM 79% | [2]; at 100.0 µM 99% | [3]; at 11.0 µM 78% | [3]; at 33.0 µM 84% | [3]; at 100.0 µM 98% | [4]; at 33.0 µM 89% | [4]; at 100.0 µM 99% | [5]; at 1.2 µM 72% | [5]; at 3.7 µM 94% | [5]; at 11.0 µM 96% | [5]; at 33.0 µM 98% | [5]; [18] 98% | [5]; at 50.0 µM 90.3% | [5]; at 100.0 µM 99% | [6]; at 33.0 µM 91% | [6]; [18] 98% | [6]; at 50.0 µM 92% | [6]; at 100.0 µM 99% | [7]; at 33.0 µM 93% | [7]; at 100.0 µM 99% | [8]; [18] 99% | [8]; at 50.0 µM 91.7% | [9]; at 33.0 µM 94% | [9]; at 100.0 µM 99% | [10]; [18] 98% | [10]; at 50.0 µM 90.9% | [11]; at 33.0 µM 91% | [11]; [18] 99% | [11]; at 50.0 µM 91.2% | [11]; at 100.0 µM 99% | [12]; at 33.0 µM 98% | [12]; at 100.0 µM 98% | [13]; at 33.0 µM 86% | [13]; at 100.0 µM 99% | [14]; at 33.0 µM 97% | [14]; at 100.0 µM 99% | [15]; [18] 99% | [15]; at 50.0 µM 91% | [16]; at 33.0 µM 97% | [16]; at 100.0 µM 99%
inactive: [1]; at 1.2 µM 60% | [2]; at 1.2 µM -7% | [2]; at 3.7 µM -10% | [2]; at 11.0 µM 8% | [3]; at 1.2 µM 37% | [3]; at 3.7 µM 50% | [4]; at 1.2 µM 7% | [4]; at 3.7 µM 27% | [4]; at 11.0 µM 23% | [5]; [17] 52% | [6]; at 1.2 µM -1% | [6]; at 3.7 µM 17% | [6]; [17] 4% | [6]; at 11.0 µM 36% | [7]; at 1.2 µM 23% | [7]; at 3.7 µM 29% | [7]; at 11.0 µM 34% | [8]; [17] 9% | [9]; at 1.2 µM 39% | [9]; at 3.7 µM 33% | [9]; at 11.0 µM 39% | [10]; [17] 12% | [11]; at 1.2 µM -1% | [11]; at 3.7 µM 10% | [11]; [17] -1% | [11]; at 11.0 µM 16% | [12]; at 1.2 µM -20% | [12]; at 3.7 µM -18% | [12]; at 11.0 µM -17% | [13]; at 1.2 µM 45% | [13]; at 3.7 µM 43% | [13]; at 11.0 µM 29% | [14]; at 1.2 µM 23% | [14]; at 3.7 µM 32% | [14]; at 11.0 µM 43% | [15]; [17] 12% | [16]; at 1.2 µM 6% | [16]; at 3.7 µM 5% | [16]; at 11.0 µM 12%

O=C(O)/C=C\C(=O)Nc1ccc2c(c1)Cc1cc(Cl)ccc1-2
inactive: [1]; at 1.2 µM -3% | [1]; at 3.7 µM -3% | [1]; at 11.0 µM -3% | [1]; at 33.0 µM 2% | [1]; at 100.0 µM 19% | [2]; at 1.2 µM -3% | [2]; at 3.7 µM -3% | [2]; at 11.0 µM -6% | [2]; at 33.0 µM -5% | [2]; at 100.0 µM 0% | [3]; at 1.2 µM -3% | [3]; at 3.7 µM 8% | [3]; at 11.0 µM 14% | [3]; at 33.0 µM 28% | [4]; at 1.2 µM -3% | [4]; at 3.7 µM -5% | [4]; at 11.0 µM -1% | [4]; at 33.0 µM -4% | [4]; at 100.0 µM 22% | [5]; at 1.2 µM -3% | [5]; at 3.7 µM -4% | [5]; [17] 12% | [5]; at 11.0 µM -2% | [5]; at 33.0 µM 1% | [5]; [18] 7% | [5]; at 50.0 µM -6.3% | [5]; at 100.0 µM 19% | [6]; at 1.2 µM -4% | [6]; at 3.7 µM -1% | [6]; [17] -1% | [6]; at 11.0 µM -2% | [6]; at 33.0 µM 1% | [6]; [18] -4% | [6]; at 50.0 µM 1.65% | [6]; at 100.0 µM 10% | [7]; at 1.2 µM -3% | [7]; at 3.7 µM -4% | [7]; at 11.0 µM -3% | [7]; at 33.0 µM 4% | [7]; at 100.0 µM 29% | [8]; [17] -1% | [8]; [18] 33% | [8]; at 50.0 µM 34.1% | [9]; at 1.2 µM -4% | [9]; at 3.7 µM -7% | [9]; at 11.0 µM -11% | [9]; at 33.0 µM -13% | [9]; at 100.0 µM -3% | [10]; [17] -5% | [10]; [18] 15% | [11]; at 1.2 µM -4% | [11]; at 3.7 µM -5% | [11]; [17] -4% | [11]; at 11.0 µM -7% | [11]; at 33.0 µM -7% | [11]; [18] -7% | [11]; at 50.0 µM 11.9% | [11]; at 100.0 µM -1% | [12]; at 1.2 µM -3% | [12]; at 3.7 µM -3% | [12]; at 11.0 µM -5% | [12]; at 33.0 µM -3% | [12]; at 100.0 µM 11% | [13]; at 1.2 µM -2% | [13]; at 3.7 µM -1% | [13]; at 11.0 µM 1% | [13]; at 33.0 µM 4% | [13]; at 100.0 µM 27% | [14]; at 1.2 µM -2% | [14]; at 3.7 µM 0% | [14]; at 11.0 µM 4% | [14]; at 33.0 µM 10% | [14]; at 100.0 µM 50% | [15]; [17] 2% | [15]; [18] 59% | [15]; at 50.0 µM 54.1% | [16]; at 1.2 µM 0% | [16]; at 3.7 µM 5% | [16]; at 11.0 µM 18% | [16]; at 33.0 µM 34%
active: [3]; at 100.0 µM 81% | [10]; at 50.0 µM 80.3% | [16]; at 100.0 µM 80%
